# In the supplement of paper PMC11417369:
# Whole data set: some 25,000 sequences, median “ln(normalized median fluorescence intensity)” near 7.1, cut for the highest 2% near 10. This excerpt belongs to a sample that is enriched for the highest values.
# Tested on: PfSIP2 AP2 domain 1 (GST-tagged)
# Test: gcPBM binding intensity (ln(normalized median fluorescence intensity)); higher = stronger DNA binding
# Outline: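 An Agilent 4 × 180k array of primer-extended double-stranded 36-bp intergenic genomic probes, with negative controls, was incubated for 1 h with GST-tagged P. falciparum DNA-binding domains expressed in E. coli. Alexa488 anti-GST antibody detected bound protein, scanned at 488 nm. Binding intensity is the highest Masliner-normalised natural-log median intensity across replicate spots of either probe orientation.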
row,Sequence,gcPBM binding intensity (ln)
1,TCTTTCAATATTAATGCATGTTAATAATAAATTTTA [TGCATGCA_site448],6.89
2,TTTATTTTTTACCAAGTGCAATATATTATAATAATA,7.77
3,ATTATGCACCAACACACACACACACTCCTAAAAAAT [CACACA_site8822],11.1
4,ACAAATTGTTAAAGGTGTACAATACATATATAAGAA [XGTACX_site4906],7.38
5,TACATGCTTATTTTAACACACAAATGGTAGTAATAA [CACACA_site766],6.93
6,TTTTTTTCTATAATACACCAGAAAAAAAAATTAAAA [TGCATGCA_negctrl_site257],6.96
7,AGCATTTTTCATTTTGCACACATGTTTTATGTGTAT [CACACA_site3454],7.11
8,TGATCAAATAAGTTTGCATGTCAACAATGCATATAT [TGCATGCA_site1025],7.19
9,TTTGTTTGGTTTTGGTGTACTTTTTTTTTTTTTTCT [XGTACX_site2050],7.16
10,CGCGCACCCAGACACACACACACACCGATATATATA [CACACA_site8687],10.6
11,CTGTACACTTAAACGGTGCAAAAAGAAAAAAAAGAA,10.9
12,TTTATTTTATCATTTGCACACGCACCCCCACATAAA [CACACA_site8007],11.5
13,ATATATATATATATATGTACATAGAGAAGTATCTTT [XGTACX_site4737],9.91
14,AACAAGTTGCATGGTGCACACATGTATTTATATCTA [CACACA_site5414],11.8
15,TTTTTATTAAGACATGCATGGAAACGCACTATTTTA [TGCATGCA_site999],9.74
16,AATTGAGAAGTGTGTTGTACATAATGGCACATACCT [XGTACX_site1370],7.22
17,AAGATCGCATGAAATGAACACACATAAAAAAAATAT [CACACA_site9353],7.05
18,TATATAACATATAACACACATACTTAGTATTACATA [CACACA_site3099],7
19,ATATATATTTTAATAACACACATATATTATATTATA [CACACA_site4387],7.06
20,TACAATATATTTATAGTGCATATTACTTTTAACTTT,8.41
21,TTTATGAAACAGTGCACACATAAAAATAAATACATA [CACACA_site5631],11.2
22,ATATATTTTTATGTAGTGCATTTAAATAATAAATGC,8.42
23,TAAAAAAAAACATGTGCACACGTTTTATCTACATAA [CACACA_site2336],8.79
24,ATATTTATTTGTTAGTGTACATACATATATATATAT [XGTACX_site1347],9.24
25,ATTTATTTATTTAGCTGTACATTTATACAGAACGAT [XGTACX_site3336],7

row,Sequence,gcPBM binding intensity (ln)
1,ATATATCATATTATAGTGCATTTATAATAATATTAT,9.33
2,ATTTTTTCATATTCTACACACGTGAACAAATGAGTC [CACACA_site5635],7.21
3,TTATTTATGAGGGTGACACACAAAAGAGTGTTAAGA [CACACA_site277],6.75
4,TATATCTTAATATTTACACACATGCGCACCCATAAA [CACACA_site5349],12
5,TTGTTATTCCACCGTTGTACAGTTATATACATACAC [XGTACX_site8296],7.31
6,GATATATAAACATATACACACAAAAACATATTTATA [CACACA_site6734],6.98
7,TAGTTGCACATGTATACACACAAAAAATATTTTATG [CACACA_site475],7.68
8,TATATACATATATGCACACAAAAAAATATATATTTT [CACACA_site1729],7.3
9,AACCAAACAAATAAACGTACAAACATTACATATATT [XGTACX_site2265],7.05
10,ATTATATATAAGAAGAGTACTGAATATGTGCAATAT [XGTACX_site4471],7.43
11,ATATATATATATAGTGCACACTTAAGAATATAAAGA [CACACA_site4771],10.2
12,ATGGGGAATAATGAATGTACACAAATAAAAAGTTGG [XGTACX_site4015],7.13
13,TATATATATATATATGTGCACATATTTATATGTTTT,9.47
14,AAAATAAAAAAAATAAATAAAAAAAATAATAATAAA [CACACA_negctrl_site563],6.55
15,CACATAAAATAAGGTGCATGCAAACGAGAAAATAAA [TGCATGCA_site75],11
16,TTTATTTTATCATTTGCACACGCACCCAGACATAAA [CACACA_site4347],10.8
17,ATAGAACAATTCAGAAGTACATAAAAAGAAAAATTT [XGTACX_site3015],6.9
18,AAGCGAATCTATATCACACACAAAAAAATCAGACTA [CACACA_site7072],6.94
19,TAATAATTTTATAAAGTGCATAAAAATAAAAATTTT,8.89
20,TACTATCTATACAATACACACAAAAAAAAAAAAATA [CACACA_site3981],6.95
21,TAAGAAATAAATAGTACACACATAGACACCCACCGA [CACACA_site1516],7.3
22,AGAGACACTTTTTATTGTACAAGAGGAGGTTACCTT [XGTACX_site8768],6.61
23,ATATGACATAAAACATGTACATGTTCATAAATATAT [XGTACX_site1923],7.07
24,ATAATTAAAAATAATATATATATAATATGATATTAT [GTGCAC_negctrl_site194],6.94
25,TGATGATATAAAAACACACACATATAACATAATACT [CACACA_site6687],7.04
